M1 PAM – potentiates human M1 receptor response to acetylcholine | activation, % at 3 µM | CHO-K1 hM1, Fluo-8 calcium fluorescence, ACh EC20; 0% = ACh EC20, 100% = maximal ACh | 0.088% of 360,000 active | AID 588819 | P11229; in the data active = activation above about 19%, passing the limit was not always enough
Target sequence (P11229 whole entry, looked up): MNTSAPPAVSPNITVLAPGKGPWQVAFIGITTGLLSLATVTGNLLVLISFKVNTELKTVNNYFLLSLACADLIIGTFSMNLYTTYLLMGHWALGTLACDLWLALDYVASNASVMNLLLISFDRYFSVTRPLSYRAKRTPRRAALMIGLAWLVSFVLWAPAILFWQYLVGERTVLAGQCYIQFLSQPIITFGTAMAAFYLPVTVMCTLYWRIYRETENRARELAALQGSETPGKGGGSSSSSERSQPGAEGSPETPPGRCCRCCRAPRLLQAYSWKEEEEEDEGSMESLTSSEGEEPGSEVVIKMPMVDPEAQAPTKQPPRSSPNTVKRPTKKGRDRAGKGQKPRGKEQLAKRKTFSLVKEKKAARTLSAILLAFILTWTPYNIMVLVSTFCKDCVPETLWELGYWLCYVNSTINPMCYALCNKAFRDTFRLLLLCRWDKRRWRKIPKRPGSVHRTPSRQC
CHO-K1 Ca PAM – M1 PAM counterscreen hit in parental CHO-K1 cells. ATP EC20, Fluo-8 calcium fluorescence; 0% at ATP EC20, 100% at ATP max. activation, % at 3 µM. 0.02% of 360,000 active;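 active = activation above the run cutoff, the mean activation of all test compounds plus 3 SD, cut at about 40% in these data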;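 also: peak over basal fluorescence ratio in a 140 s read after ATP addition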
M1 antag – antagonists of human M1 muscarinic receptor; P11229; CHO-K1 hM1, Fluo-8 calcium fluorescence, ACh EC80 antagonist; inhibition, % at 3 µM; 1.3% of 360,000 active; AID 588852;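 active = percent inhibition above its own plate's cutoff, namely the mean of that plate's compound wells plus 3 SD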;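 also: peak over basal fluorescence ratio during 140 s after agonist addition; 0% = ACh EC80 plus DMSO and 100% = DMSO alone without agonist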
M1 ag parental – nonselective activator or artifact in parental CHO-K1 cells | Fluo-8 calcium fluorescence; scaled to maximal ATP response, vehicle zero | 0.48% of 360,000 active | activation, % at 3 µM | AID 602248; in the data active = activation above about 15%;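 also: untransfected CHO-K1 host cells lacking M1 receptor as counterscreen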
M1 ag – activates human CHRM1 receptor; AID 588814; 0.33% of 360,000 active; CHO-K1 hM1, Fluo-8 calcium fluorescence, agonist mode; 0% DMSO, 100% acetylcholine EC100; activation, % at 3 µM; P11229;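 active = activation above the run's mean compound activation plus 3 SD, cut at about 16% in these data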;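 also: peak over basal fluorescence ratio within a 140 s kinetic read after compound addition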
CHO-K1 Ca antag – nonselective inhibitor or artifact in parental CHO-K1 cells; ATP-induced calcium, Fluo-8 fluorescence; inhibition, % at 3 µM; 0.6% of 360,000 active;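 active = inhibition above a per-plate cutoff, the plate's mean sample inhibition plus 3 SD, cut at about 24% in these data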;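 also: 0% = DMSO plus EC80 ATP and 100% = DMSO alone without ATP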
Active calls of the source: *. Sampled rows, rich in hits. Any-hit rate of the full collection: about 2.3%.

What do the screens show for `CCCCc1nnc(SCC(=O)NC2CCCCC2)n1C`?
M1 PAM: 1; CHO-K1 Ca PAM: 6; M1 antag: -5; M1 ag parental: 0; M1 ag: -6; CHO-K1 Ca antag: -5

What do the screens show for `Cc1ccc(C(=O)Nc2cc([N+](=O)[O-])ccc2C)cc1`?
M1 PAM: -2; CHO-K1 Ca PAM: -2; M1 antag: 3; M1 ag parental: 0; M1 ag: -9; CHO-K1 Ca antag: -5

How did CCOC(=O)Cc1csc(NC(=O)Nc2cccc(Cl)c2)n1 do in these assays?
M1 PAM: -10; CHO-K1 Ca PAM: -6; M1 antag: 8; M1 ag parental: 8; M1 ag: 1; CHO-K1 Ca antag: 15

How did CN1C(=O)N(C)C2(c3ccccc3)NC(=O)NC12c1ccccc1 (centres undefined) do in these assays?
M1 PAM: 11; CHO-K1 Ca PAM: -8; M1 antag: -14; M1 ag parental: 0; M1 ag: 8; CHO-K1 Ca antag: 29*

How did Cc1ccc(Nc2ccc(-n3ccnc3)nn2)cc1C do in these assays?
M1 PAM: 2; CHO-K1 Ca PAM: 3; M1 antag: -9; M1 ag parental: 0; M1 ag: -5; CHO-K1 Ca antag: -7

What do the screens show for `CCNC(=O)O/N=C1\CCCCC1c1ccc([N+](=O)[O-])cc1[N+](=O)[O-]` (centres undefined)?
M1 PAM: 5; CHO-K1 Ca PAM: 2; M1 antag: -6; M1 ag parental: 5; M1 ag: -4; CHO-K1 Ca antag: -3

What do the screens show for `COc1ccc2c(c1OC)C(=O)N1c3ccccc3C(=O)N(c3ccc(F)cc3)C21` (centres undefined)?
M1 PAM: -5; CHO-K1 Ca PAM: 21; M1 antag: 25*; M1 ag parental: 5; M1 ag: 2; CHO-K1 Ca antag: 0

Results for CCCOc1ccc(N2C(=O)CC(N3CCN(c4ccc([N+](=O)[O-])cc4)CC3)C2=O)cc1 (centres undefined) ?
M1 PAM: 1; CHO-K1 Ca PAM: 12; M1 antag: -6; M1 ag parental: 25*; M1 ag: -2; CHO-K1 Ca antag: 2

How did COc1ccc(NS(=O)(=O)c2cccc(NC(=O)c3ccc(Cl)nc3)c2)cc1 do in these assays?
M1 PAM: -12; CHO-K1 Ca PAM: -8; M1 antag: 24; M1 ag parental: 12; M1 ag: 3; CHO-K1 Ca antag: 43*

Results for COc1ccc(CCC(C)Nc2ccccc2F)cc1 (centres undefined) ?
M1 PAM: -4; CHO-K1 Ca PAM: 17; M1 antag: 6; M1 ag parental: 0; M1 ag: -5; CHO-K1 Ca antag: -13

What do the screens show for `Cc1ccc2c(c1)NC(=O)C(CC(=O)O)O2` (centres undefined)?
M1 PAM: -3; CHO-K1 Ca PAM: -8; M1 antag: 3; M1 ag parental: 0; M1 ag: -4; CHO-K1 Ca antag: 26*

What do the screens show for `CN1C2C(Br)CCCCN2c2ccc(F)cc2S1(=O)=O` (centres undefined)?
M1 PAM: 9; CHO-K1 Ca PAM: 9; M1 antag: -10; M1 ag parental: 1; M1 ag: -2; CHO-K1 Ca antag: -16

What do the screens show for `CCN(CC)C1CCN(C(=O)c2cc(COc3ccc(F)cc3Cl)on2)C1` (centres undefined)?
M1 PAM: -19; CHO-K1 Ca PAM: -21; M1 antag: 70*; M1 ag parental: 1; M1 ag: 2; CHO-K1 Ca antag: 14

What do the screens show for `CCCOc1cc(N(CC)CC)ccc1/C=C(/C#N)c1nc2ccc(C)cc2[nH]1`?
M1 PAM: -12; CHO-K1 Ca PAM: -4; M1 antag: 39*; M1 ag parental: 17*; M1 ag: 11; CHO-K1 Ca antag: 35*

What do the screens show for `COc1ccc(C(=O)Nc2ccc(Cl)c(S(=O)(=O)N3CCOCC3)c2)cc1`?
M1 PAM: -15; CHO-K1 Ca PAM: 2; M1 antag: 8; M1 ag parental: 17*; M1 ag: 6; CHO-K1 Ca antag: -6

Results for O=C(Nc1ccc2c(c1)OCCO2)c1cccc(Cl)c1Cl ?
M1 PAM: 6; CHO-K1 Ca PAM: -26; M1 antag: -9; M1 ag parental: 0; M1 ag: -7; CHO-K1 Ca antag: 14

What do the screens show for `O=C(c1ccc2c(c1)OCO2)C1CCCN(Cc2ccc3cccc(F)c3n2)C1` (centres undefined)?
M1 PAM: -28; CHO-K1 Ca PAM: -7; M1 antag: 21; M1 ag parental: 1; M1 ag: -11; CHO-K1 Ca antag: -4

What do the screens show for `Cc1nn(C)cc1S(=O)(=O)N1CCN(c2cccc(Cl)c2)CC1`?
M1 PAM: 5; CHO-K1 Ca PAM: -3; M1 antag: -5; M1 ag parental: 1; M1 ag: -5; CHO-K1 Ca antag: -20

How did C(=C\c1ccccc1)/CN1CCN(C(c2ccccc2)c2nnnn2-c2ccc3c(c2)OCCO3)CC1 (centres undefined) do in these assays?
M1 PAM: -25; CHO-K1 Ca PAM: 6; M1 antag: 95*; M1 ag parental: 1; M1 ag: -7; CHO-K1 Ca antag: -22

Results for CN1C[C@@H]2C(c3ccc(Cl)nc3)C3(c4ccccc4)CC2(C3)[C@H]1c1ccccc1 (some centres undefined) ?
M1 PAM: -40; CHO-K1 Ca PAM: 13; M1 antag: 84*; M1 ag parental: 0; M1 ag: -14; CHO-K1 Ca antag: -12

What do the screens show for `COc1ccc(CC(=O)Nc2nc(C)cs2)cc1`?
M1 PAM: 4; CHO-K1 Ca PAM: -6; M1 antag: -1; M1 ag parental: 16*; M1 ag: -4; CHO-K1 Ca antag: 7

Results for S=C1NC[C@H](Cc2ccccc2)N1CCCCC1CCCCC1 ?
M1 PAM: 2; CHO-K1 Ca PAM: 9; M1 antag: 5; M1 ag parental: 1; M1 ag: -4; CHO-K1 Ca antag: -12

How did NS(=O)(=O)c1ccc(-c2ccc(/C=N/Nc3ccc(C(=O)O)cc3)o2)cc1 do in these assays?
M1 PAM: 8; CHO-K1 Ca PAM: 24; M1 antag: -17; M1 ag parental: 1; M1 ag: 0; CHO-K1 Ca antag: -17

How did CCOC(=O)C1CCCN(CC(=O)NC2CC2)C1 (centres undefined) do in these assays?
M1 PAM: 9; CHO-K1 Ca PAM: 10; M1 antag: -12; M1 ag parental: 0; M1 ag: 25*; CHO-K1 Ca antag: -3

How did CCOc1ccc(/C=C/C(O)=C2/C(=O)NC3(C)CC2c2ccccc2O3)cc1OC (centres undefined) do in these assays?
M1 PAM: -15; CHO-K1 Ca PAM: -9; M1 antag: 44*; M1 ag parental: 8; M1 ag: 0; CHO-K1 Ca antag: -2

How did O=c1cc2c(nn1Cc1ccc(Cl)cc1)-c1ccccc1CC2 do in these assays?
M1 PAM: 3; CHO-K1 Ca PAM: -2; M1 antag: 2; M1 ag parental: 0; M1 ag: -2; CHO-K1 Ca antag: 5
